RTF Ca sens inh: cardiac RTF calcium sensitivity inhibitors, primary screen, biochemical, IANBD-TnC fluorescence, EC70 calcium; IANBD-labeled cardiac RTF, Ca2+ fluorescence; 340,000 tested, 0.12% active; inhibition, % at 7.15 µM; Troponin I, cardiac muscle (Homo sapiens) + Troponin T, cardiac muscle (Homo sapiens) + …;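 active means inhibition above the mean inhibition of all tested compounds plus 3 SD, cut at about 17% in these data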;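 further: assay run at fixed EC70 calcium of 1.6 mM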
RTF Ca sens act: cardiac RTF calcium sensitivity activators, primary screen, biochemical, IANBD-TnC fluorescence, EC20 calcium; IANBD-labeled TnC RTF fluorescence at EC20 calcium; 0% EC20 calcium, 100% full calcium; activation, % at 7.2 µM; 340,000 tested, 0.24% active; AID 493008, 2010;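 active means activation above the mean over all tested compounds plus 3 SD, cut at about 30% in these data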;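 further: rise in fluorescence read as greater calcium sensitivity of cardiac thin filaments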
IDE cell activ: human IDE activators in live cells, primary screen, fluorescence polarization, HEK cells, FAbeta-B substrate; Insulin-degrading enzyme (Homo sapiens), P14735; FAbeta-B cleavage; 0% vehicle, 100% cell-free pure enzyme wells; activation, % at 5.96 µM; 340,000 tested, 0.073% active; AID 493087, 2011;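 active means activation above the mean of all tested compounds plus 3 SD, set per screening campaign, cut at about 17% in these data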
Target sequence (P14735 whole entry, looked up): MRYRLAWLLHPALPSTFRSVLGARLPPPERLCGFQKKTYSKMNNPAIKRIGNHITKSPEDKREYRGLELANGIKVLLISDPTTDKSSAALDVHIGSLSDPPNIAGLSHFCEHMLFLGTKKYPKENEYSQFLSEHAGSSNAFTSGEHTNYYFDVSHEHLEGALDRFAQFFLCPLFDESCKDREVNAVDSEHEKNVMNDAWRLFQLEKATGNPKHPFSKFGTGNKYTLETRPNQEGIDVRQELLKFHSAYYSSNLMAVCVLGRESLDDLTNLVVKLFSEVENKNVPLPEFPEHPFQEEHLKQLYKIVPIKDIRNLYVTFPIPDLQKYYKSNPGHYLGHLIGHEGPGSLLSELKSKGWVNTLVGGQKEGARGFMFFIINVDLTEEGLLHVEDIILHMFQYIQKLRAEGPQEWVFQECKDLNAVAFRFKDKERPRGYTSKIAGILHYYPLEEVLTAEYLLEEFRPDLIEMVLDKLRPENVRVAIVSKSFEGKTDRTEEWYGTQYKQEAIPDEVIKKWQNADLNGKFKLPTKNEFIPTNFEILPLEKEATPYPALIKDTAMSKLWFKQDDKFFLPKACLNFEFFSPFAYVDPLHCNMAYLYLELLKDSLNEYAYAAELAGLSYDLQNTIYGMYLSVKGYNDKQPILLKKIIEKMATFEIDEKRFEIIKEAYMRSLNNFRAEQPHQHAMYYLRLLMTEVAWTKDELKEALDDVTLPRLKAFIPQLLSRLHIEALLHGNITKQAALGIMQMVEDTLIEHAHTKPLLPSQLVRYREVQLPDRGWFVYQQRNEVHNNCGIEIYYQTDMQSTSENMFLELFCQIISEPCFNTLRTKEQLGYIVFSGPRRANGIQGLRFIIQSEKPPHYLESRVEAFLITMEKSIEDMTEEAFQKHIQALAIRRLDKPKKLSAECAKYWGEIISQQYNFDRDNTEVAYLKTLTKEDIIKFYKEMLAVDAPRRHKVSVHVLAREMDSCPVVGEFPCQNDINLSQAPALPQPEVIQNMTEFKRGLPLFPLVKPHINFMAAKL
CRFBP-R2 agonist: agonists of CRF-BP/CRF-R2 complex, primary screen, cell-based, HEK293, calcium dye fluorescence, uHTS | calcium dye fluorescence (FLIPR); percent of saturating CRF peptide response | 350,000 tested, 0.46% active | AID 588473, 2011 | activation, % at 13.2 µM;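 active means activation of at least 50%, plus an integration ratio under a set limit after plate pattern correction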
IDE inh: human IDE inhibitors in live cells, primary screen, fluorescence polarization, HEK cells, FAbetaB substrate | Insulin-degrading enzyme (Homo sapiens), P14735 | FAbetaB cleavage | inhibition, % at 5.59 µM | 320,000 tested, 0.41% active;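 active means percent inhibition above the average of all tested compounds plus 3 SD, set per screening campaign, cut at about 16% in these data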;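 further: IDE supplied by intact live HEK cells; FP after avidin binding of uncleaved biotin substrate so inhibition keeps polarization high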
CRFBP-R2 block: antagonists of CRF-BP/CRF-R2 complex, primary screen, cell-based, HEK293, calcium dye fluorescence, uHTS; CRF-induced calcium fluorescence; inhibition, % at 11.8 µM; 350,000 tested, 0.59% active;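 active means inhibition of the ligand-induced calcium signal above about 50% at the single tested concentration, limit read from the data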
Each line names hits and unclear results; the compound was inactive in the other large screens. Most compounds without a hit are left out; they make up all but 1.5% or so of the library.

COCCN(C(=O)COC(=O)c1sccc1C)c1c(N)n(Cc2ccccc2)c(=O)[nH]c1=O	none
O=C(COc1ccc(Cl)cc1Cl)Nc1ccccc1NS(=O)(=O)c1cccs1	CRFBP-R2 block 51
Cc1nnc(SCC(=O)c2cc(C)n(C3CC3)c2C)s1	CRFBP-R2 agonist 52
Cc1ccccc1CSCC(=O)NC(=O)NCc1ccco1	none
CC(=O)OC(C=C(C)C)C/C(C)=C/COc1c2ccoc2cc2oc(=O)ccc12 (centres undefined)	none (no result: IDE inh)
CC(=O)Nc1ccccc1Nc1nc(NCCO)nc(N2CCCC2)n1	none
O=C1CC(N2CCOCC2)C(=O)N1c1ccccc1Cl (centres undefined)	none
Cc1[nH]c2ccccc2c1SCC(=O)O	none
O=C(COc1ccc(F)c(Cl)c1)NC(=O)NC1CCCC1	none (no result: RTF Ca sens inh, RTF Ca sens act, IDE cell activ, IDE inh)
CCCn1cnc2cc(NCc3ccc(Br)cc3)ccc21	none
Cc1ccc2nc(-c3ccc(SCC(=O)Nc4ccc5c(c4)OCCO5)nc3)[nH]c2c1	none
CNC(=O)C1CCN(S(=O)(=O)c2c(C)noc2/C=C/c2ccc(OC)cc2)CC1	CRFBP-R2 agonist 54
CC(CCc1ccco1)NC(=O)CCc1nnc2ccc(NCc3ccccc3)nn12 (centres undefined)	CRFBP-R2 block 53
O=C1C(SCCO)=C(SCCO)C(=O)c2ccccc21	IDE inh 53
Clc1nnc2c3ccccc3ccn12	none (no result: IDE inh)
CCOc1ccccc1N1CCN(C(=O)C2CSC3(C)CCC(=O)N23)CC1 (centres undefined)	CRFBP-R2 block 72.1
COC(=O)c1c(=O)n(O)c2ccc(OC)cc2[n+]1[O-]	RTF Ca sens act 44
CCOCC(=O)Nc1cc(C(=O)Nc2cc(C)cc(C)c2)ccc1Cl	none (no result: RTF Ca sens inh, RTF Ca sens act, IDE cell activ, CRFBP-R2 agonist, CRFBP-R2 block)
CCc1cc2c(SCC(=O)N3CCCC3=O)ncnc2s1	none
CCC(=O)c1ccc(OCC(=O)NCCCN2CCOCC2)cc1	CRFBP-R2 block 52 (no result: IDE inh)
Cc1c(C(=O)Nc2cccc([N+](=O)[O-])c2)sc2ncn(CC(=O)N3CCOCC3)c(=O)c12	CRFBP-R2 block 87
CN(C)c1ncnc2c1ncn2C1CCCO1 (centres undefined)	none (no result: IDE inh)
C=CCNC(=S)NNC(=O)c1ccc(OCC)cc1	CRFBP-R2 block 108.7
COc1ccc(-c2nnc(-c3ccccc3O)o2)cc1	none
O=C(CSc1nc(-c2ccccc2)cs1)NCCCN1CCCC1=O	none
COc1ccc(N=C2S/C(=C\c3ccc(N4CCOCC4)o3)C(=O)N2CCc2c[nH]c3ccccc23)cc1	RTF Ca sens act 31.6 (no result: CRFBP-R2 agonist, CRFBP-R2 block)
COc1ccccc1CNC(=O)CCc1nnc2ccc(NCCCN3CCCC3=O)nn12	CRFBP-R2 block 99
COc1cc(NC(=O)NNC(=O)c2cc3occc3n2C)cc(OC)c1OC	none
CCOC(=O)N1CCN(C(=O)CSc2nnc(CNC(=O)c3ccccc3F)o2)CC1	CRFBP-R2 block 57
COc1ccc(NC(=O)CN2CCC3(O)CCCCC3C2c2cc(OC)ccc2OC)cc1 (centres undefined)	CRFBP-R2 block 51
CC[n+]1ccc(/C=C/c2ccc(N(C)C)cc2)c2ccccc21	none (no result: IDE inh)
O=C(NCCN1CCOCC1)c1cccc2c1C(=O)c1ccc(N3CCCC3)cc1S2(=O)=O	none
O=C(CSc1nnnn1-c1ccccc1)NCCCN1CCCC1=O	CRFBP-R2 block 57
CC(C)C(NC(=O)c1ccco1)C(=O)NC1CCCCCC1 (centres undefined)	CRFBP-R2 block 105
CC(C)=CCCC1(C)C=Cc2c(c(C)cc3c2[nH]c2cc(O)ccc23)O1 (centres undefined)	IDE cell activ 24
Cc1cc2nc3s/c(=C/c4ccc(-c5ccccc5C(=O)O)o4)c(=O)n3c2cc1C	CRFBP-R2 agonist 141
CC1(C)CC[C@]2(C(=O)n3ccnc3)CC[C@]3(C)[C@H](C(=O)C=C4[C@@]5(C)C=C(C#N)C(=O)C(C)(C)[C@@H]5CC[C@]43C)[C@@H]2C1	CRFBP-R2 agonist 122 (no result: IDE inh)
CCOc1ccc(S(=O)(=O)Nc2ccn(C)n2)cc1	none
Cc1ccc(CN(C)C(=O)CCc2c[nH]c3ccccc23)o1	CRFBP-R2 block 57
CCOc1ccc(-c2c(=O)n(O)c3ccccc3[n+]2[O-])cc1	none
C#CCOCCOCCOCCNc1nc(N2CCN(C(=O)CCCCCCCCCCNC(=O)[C@H]([C@@H](C)CC)n3cc(CCCCCN)nn3)CC2)nc(N2CCN(C(=O)CCCCCCCCCCNC(=O)[C@H]([C@@H](C)CC)n3cc(CCCCN=C(N)N)nn3)CC2)n1	IDE cell activ 51.1 (no result: CRFBP-R2 agonist, CRFBP-R2 block)
CCOC(=O)CCNC(=O)N1CCCC(N2CCN(c3ccc(OC)cc3)CC2)C1 (centres undefined)	none
O=C(CN(CC1CCCO1)C(=O)CCC(=O)Nc1ccccn1)NCC1CCCO1 (centres undefined)	none
Cc1cc(/C=C2\C(=N)N3N=C(C(C)C)SC3=NC2=O)c(C)n1-c1ccccc1	none
Nc1cnccc1C(=O)O	RTF Ca sens act 38.7
O=C(Nc1cccc(Cl)c1)Nc1csc([N+](=O)[O-])c1	none (no result: RTF Ca sens inh, RTF Ca sens act, IDE cell activ)
O=S(=O)(NCc1ccccc1)c1ccccc1NCCc1ccccc1	CRFBP-R2 block 110 (no result: IDE inh)
CCOc1ccccc1NC(=O)COC(=O)/C=C/c1cccs1	none
C#CCOCCOCCOCCNc1nc(N2CCN(C(=O)CCCCCCCCCCNC(=O)[C@H]([C@@H](C)CC)n3cc(CCCCN=C(N)N)nn3)CC2)nc(N2CCN(C(=O)CCCCCCCCCCNC(=O)[C@H](CO)n3cc(CCCCCN)nn3)CC2)n1	IDE cell activ 40.4, CRFBP-R2 agonist 76.0
CN1CCN(C(=O)/C=C/c2ccc(C#N)cc2)CC1	none
O=C(COC(=O)C1(c2ccc(F)cc2)CCCC1)NCc1ccc2c(c1)OCO2	CRFBP-R2 block 61.8
CCCOc1ccc(C(=O)NC(=S)NNC(=O)c2c(-c3ccccc3)noc2C)cc1	CRFBP-R2 agonist 145
COc1cc2c3nnc(-c4ccccc4)c-3cn(Cc3ccc(F)cc3)c2cc1OC	none
COc1ccc(CNCC(C)NCc2ccc(OC)c(OC)c2)cc1OC (centres undefined)	none
Cc1ccc(-n2c(SCC(=O)NC3CCS(=O)(=O)C3)nc3ccccc3c2=O)cc1C (centres undefined)	none
COc1ccccc1N1CCN(CC(=O)Nc2c(C)n[nH]c2C)CC1	CRFBP-R2 block 68
CCCCC(=O)NC(=S)NNC(=O)c1ccc(OC)cc1	CRFBP-R2 agonist 85.3
O=C1S/C(=C/c2ccc(N3CCOCC3)o2)C(=O)N1Cc1c(F)cccc1Cl	RTF Ca sens act 144.9, CRFBP-R2 agonist 84.0
O=C(CSCc1ccc(F)cc1)NCc1cccs1	none
Cc1cc(C)nc(/N=C(\N)Nc2cccc(OCc3ccccc3)c2)n1	CRFBP-R2 agonist 108
COc1ccccc1N(CC(=O)NC1CCCC1)C(=O)c1oc(C(C)(C)C)cc1C	none
CCCC1=NN2C(=N)/C(=C\c3cc(C)n(-c4cc(C)cc(C)c4)c3C)C(=O)N=C2S1	CRFBP-R2 agonist 51
Cc1ccc(C(=O)NNC(=O)c2cccc(C)c2)cc1	none
CN1CC(=O)N(CC(=O)N2CCC(Cc3ccccc3)CC2)C1=O	CRFBP-R2 block 100
Cn1nccc1C(=O)OCC(=O)Nc1ccccc1Cl	none (no result: IDE inh)
O=C(CSc1nc2c(oc3ccccc32)c(=O)n1CC1CCCO1)NCc1ccccc1 (centres undefined)	none
O=C(NC(=O)c1ccccc1O)c1ccc(C(F)(F)F)cc1	CRFBP-R2 agonist 55, CRFBP-R2 block 52 (no result: RTF Ca sens inh, RTF Ca sens act, IDE cell activ)
CC[n+]1ccccc1/C=C/c1ccc(N(C)C)cc1	none (no result: IDE inh)

Screening data as filed in PubChem.
